{"source": "PubChem BioAssay (EPA / NIEHS)", "key": {"[1]": {"target": "Thyroid hormone receptor alpha (Rattus norvegicus) + Thyroid hormone receptor beta (Rattus norvegicus) (UniProt P18113+P63059)", "sequence (P63059 whole entry, looked up)": "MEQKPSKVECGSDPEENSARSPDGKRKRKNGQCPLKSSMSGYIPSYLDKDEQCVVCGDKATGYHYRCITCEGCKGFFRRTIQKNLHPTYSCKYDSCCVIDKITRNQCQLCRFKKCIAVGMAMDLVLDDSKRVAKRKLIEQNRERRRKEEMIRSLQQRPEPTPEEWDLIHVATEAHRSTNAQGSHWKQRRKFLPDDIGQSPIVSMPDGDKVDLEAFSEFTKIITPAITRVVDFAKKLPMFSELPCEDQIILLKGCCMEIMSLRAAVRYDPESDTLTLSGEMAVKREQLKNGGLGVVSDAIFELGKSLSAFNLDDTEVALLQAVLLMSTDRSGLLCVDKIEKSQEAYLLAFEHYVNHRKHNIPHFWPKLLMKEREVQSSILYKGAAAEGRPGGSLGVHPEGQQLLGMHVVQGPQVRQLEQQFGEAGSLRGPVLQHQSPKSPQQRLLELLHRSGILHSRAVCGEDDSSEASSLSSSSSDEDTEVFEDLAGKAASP", "sequence (P18113 whole entry, looked up)": "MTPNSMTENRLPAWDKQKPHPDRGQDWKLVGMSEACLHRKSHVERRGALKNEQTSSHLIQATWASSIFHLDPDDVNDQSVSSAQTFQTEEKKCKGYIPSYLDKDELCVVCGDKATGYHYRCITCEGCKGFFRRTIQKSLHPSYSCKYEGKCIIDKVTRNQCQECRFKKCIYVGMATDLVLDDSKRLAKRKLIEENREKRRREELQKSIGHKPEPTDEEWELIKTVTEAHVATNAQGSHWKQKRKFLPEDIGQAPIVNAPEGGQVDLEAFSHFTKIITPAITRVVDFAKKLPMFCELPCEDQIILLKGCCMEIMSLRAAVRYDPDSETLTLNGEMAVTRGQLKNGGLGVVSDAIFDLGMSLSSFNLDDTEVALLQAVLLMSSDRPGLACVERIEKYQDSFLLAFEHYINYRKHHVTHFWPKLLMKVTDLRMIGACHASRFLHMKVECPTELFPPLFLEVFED", "experiment": "TOX21_TR_LUC_GH3_Agonist_Followup: Tox21 GH3 Thyroid Hormone Receptor Agonism Luciferase Follow-Up Assay (AID 2283939)", "experimental": "TOX21_TR_LUC_GH3_Agonist_Followup is a secondary assay for specificity for the TOX21_TR_LUC_GH3_Agonist assay. TOX21_TR_LUC_GH3_Agonist_Followup is a cell-based, single-readout assay that uses GH3, a rat pituitary gland cell line, with measurements taken at 28 hours after chemical dosing in a 1536-well plate.TOX21_TR_LUC_GH3_Agonist_Followup is one of one assay component(s) measured or calculated from the TOX21_TR_LUC_GH3_Agonist_Followup assay. It is designed to make measurements of luciferase induction, a form of inducible reporter, as detected with bioluminescence signals by […] technology.Data from the assay component TOX21_TR_LUC_GH3_Agonist_Followup was analyzed into 1 assay endpoint. This assay endpoint, TOX21_TR_LUC_GH3_Agonist_Followup, was analyzed in the positive analysis fitting direction relative to DMSO as the negative control and baseline of activity. Using a type of inducible reporter, gain-of-signal activity can be used to understand changes in the reporter gene as they relate to the gene THRA and THRB in the GH3 cell line using a luciferase reporter. Furthermore, this assay endpoint can be referred to as a primary readout, because the performed assay has only produced 1 assay endpoint. This assay endpoint is designated followup because it was a confirmatory screen following the primary qHTS assay. […]"}, "[2]": {"target": "THRA (gene 7067) (UniProt P10827)", "sequence (P10827 whole entry, looked up)": "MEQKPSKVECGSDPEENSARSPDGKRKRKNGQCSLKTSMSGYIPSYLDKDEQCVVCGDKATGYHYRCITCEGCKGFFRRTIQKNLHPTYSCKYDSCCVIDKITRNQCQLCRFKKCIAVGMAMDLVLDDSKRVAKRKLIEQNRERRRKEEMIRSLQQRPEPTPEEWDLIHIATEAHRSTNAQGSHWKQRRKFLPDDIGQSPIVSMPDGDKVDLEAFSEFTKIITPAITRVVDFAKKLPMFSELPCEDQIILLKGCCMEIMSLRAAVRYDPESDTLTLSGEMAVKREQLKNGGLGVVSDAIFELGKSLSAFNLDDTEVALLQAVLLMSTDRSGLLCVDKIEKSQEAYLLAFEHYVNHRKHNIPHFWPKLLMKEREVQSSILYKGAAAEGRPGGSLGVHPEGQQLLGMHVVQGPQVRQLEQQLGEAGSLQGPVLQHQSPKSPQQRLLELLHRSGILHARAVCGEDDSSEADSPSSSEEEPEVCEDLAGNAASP", "experiment": "TOX21_TRA_COA_Agonist_Followup_ratio: Tox21 Thyroid Hormone Receptor alpha Agonism through Coactivator Recruitment Follow-Up Assay, Ratio (AID 2283948; active = hit-call score of the fitted dose curve at least 0.9, where 1 is the maximum; inactive = score below 0.9)", "from_the_text": "TOX21_TRa_COA_Agonist_Followup is a secondary assay for specificity for the TOX21_TR_GH3_LUC_Agonist assay. The LanthaScreen TR-FRET TR coactivator assay kits were used to determine TR activity in a cell-free functional assay. A time-resolved fluorescence resonance energy transfer (TR-FRET) signal was indicative of coactivator (SRC-2) recruitment.TOX21_TRA_COA_Agonist_Followup_ratio is assay component calculated in the TOX21_TRA_COA_Agonist_Followup assay. The TR-FRET ratio of acceptor emission (ch2) to donor emission (ch1) is indicative of the resonance energy transfer to the fluorescein tag on the coactivator peptide following recruitment to the receptor.Data from the assay component TOX21_TRA_COA_Agonist_Followup_ratio was analyzed into 1 assay endpoint. This assay endpoint, TOX21_TRA_COA_Agonist_Followup_ratio, was analyzed in the positive analysis fitting direction relative to DMSO as the negative control and baseline of activity. Using a type of inducible reporter, gain-of-signal activity can be used to understand changes in the reporter gene as they relate to the gene THRA. Furthermore, this assay endpoint can be referred to as a primary readout, because this assay has produced multiple assay endpoints and this ratio serves a reporter gene function to understand target activity. […]"}, "[3]": {"target": "THRB (gene 7068) (UniProt P10828)", "sequence (P10828 whole entry, looked up, the tested form may be a part)": "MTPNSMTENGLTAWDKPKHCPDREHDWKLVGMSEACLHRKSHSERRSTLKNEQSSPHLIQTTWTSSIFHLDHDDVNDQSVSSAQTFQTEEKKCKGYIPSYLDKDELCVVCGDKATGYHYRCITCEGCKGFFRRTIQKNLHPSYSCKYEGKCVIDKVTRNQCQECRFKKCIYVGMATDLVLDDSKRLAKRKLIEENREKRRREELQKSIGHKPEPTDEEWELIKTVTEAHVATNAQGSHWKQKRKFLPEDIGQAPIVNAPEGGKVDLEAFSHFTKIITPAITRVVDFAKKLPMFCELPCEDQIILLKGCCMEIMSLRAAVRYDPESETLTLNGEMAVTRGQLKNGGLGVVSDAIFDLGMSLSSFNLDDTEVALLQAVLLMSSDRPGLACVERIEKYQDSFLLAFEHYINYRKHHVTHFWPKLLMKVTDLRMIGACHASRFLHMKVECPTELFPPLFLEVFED", "experiment": "TOX21_TRB_BLA_Agonist_Followup_ratio: Tox21 Thyroid Hormone Receptor beta Agonism Beta-lactamase (BLA) Follow-Up Assay, Ratio (AID 2283954)", "procedure,_shortened": "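Agonist mode: compounds (11-point, triplicate) incubated 18 h with HEK293T cells carrying GAL4-DBD/human TRβ-LBD and UAS-β-lactamase. Blue/green (460/530 nm) FRET ratio read after 2 h CCF4-AM loading; CellTiter-Glo viability run in the same plates.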"}, "[4]": {"target": "THRB (gene 7068) (UniProt P10828)", "experiment": "TOX21_TRB_COA_Agonist_Followup_ratio: Tox21 Thyroid Hormone Receptor beta Agonism through Coactivator Recruitment Follow-Up Assay, Ratio (AID 2283963; active = hit-call score of the fitted dose curve at least 0.9, where 1 is the maximum; inactive = score below 0.9)", "procedure,_shortened": "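Agonism is measured as coactivator recruitment in a purified-protein TR-FRET format, using GST-TRβ LBD at 5.0 nM, fluorescein-SRC-2 peptide at 200 nM and Tb-labeled anti-GST antibody at 2 nM. Values are 520:495 nm ratios relative to DMSO (0%) and T3 (100%).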"}, "[5]": {"target": "Retinoic acid receptor RXR-alpha (Homo sapiens) (UniProt P19793)", "sequence (P19793 whole entry, looked up)": "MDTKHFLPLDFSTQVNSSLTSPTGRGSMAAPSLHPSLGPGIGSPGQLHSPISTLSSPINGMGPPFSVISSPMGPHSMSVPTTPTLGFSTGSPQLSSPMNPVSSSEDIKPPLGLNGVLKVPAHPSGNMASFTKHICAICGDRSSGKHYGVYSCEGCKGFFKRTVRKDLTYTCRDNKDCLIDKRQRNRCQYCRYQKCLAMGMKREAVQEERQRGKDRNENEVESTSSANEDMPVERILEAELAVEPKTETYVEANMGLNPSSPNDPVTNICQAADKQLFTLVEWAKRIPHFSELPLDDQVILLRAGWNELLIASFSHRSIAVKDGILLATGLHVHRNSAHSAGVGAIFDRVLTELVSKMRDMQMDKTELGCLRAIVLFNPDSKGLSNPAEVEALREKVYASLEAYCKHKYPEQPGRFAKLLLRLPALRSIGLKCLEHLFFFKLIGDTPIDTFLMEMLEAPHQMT", "experiment": "TOX21_TR_RXR_BLA_Agonist_Followup_ratio: Tox21 Thyroid Hormone Receptor beta Retinoid X Receptor alpha (RXRa) Agonism Beta-lactamase (BLA) Follow-Up Assay, Ratio (AID 2283968)", "procedure,_shortened": "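Agonist mode: compounds given to RXRa-bla HEK293T cells at 11 concentrations, triplicate, 16 h at 37C/5% CO2. Readout is the 460:530 nm blue/green ratio after 2 h substrate loading at room temperature; DMSO baseline, 9-cis retinoic acid control.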"}, "[6]": {"experiment": "TOX21_TR_RXR_BLA_Agonist_Followup_viability: Viability Assessment in the Tox21 Thyroid Hormone Receptor beta Retinoid X Receptor alpha (RXRa) Agonism Beta-lactamase (BLA) Follow-Up Assay (AID 2283970)", "procedure,_shortened": "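CellTiter-Glo ATP luciferase read-out of cell viability, multiplexed with the beta-lactamase reporter run. RXRa-bla HEK293T cells in charcoal-stripped serum medium were exposed 16 h at 37C; data fitted both directions relative to DMSO.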"}, "[7]": {"tested_on": "DIO1 (gene 1733)", "experiment": "CCTE_GLTED_hDIO1: CCTE's human Deiodinase 1 (DIO1) Inhibition Assay, Great Lakes Toxicology and Ecology Division (GLTED) Lab (AID 2283987);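 note: isolated human DIO1 enzyme in a cell-free setup rather than cells; enzyme activity read as free iodide liberated from substrate via Sandell-Kolthoff colorimetry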", "procedure,_shortened": "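Chemicals are tested on human DIO1 without cells for 3 h. Uninhibited enzyme frees iodide, which speeds cerium(IV) reduction by arsenic and is read by spectrophotometry.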"}, "[8]": {"target": "Nucleoli Translocation, AR (gene 367) (UniProt P10275)", "sequence (P10275 whole entry, looked up)": "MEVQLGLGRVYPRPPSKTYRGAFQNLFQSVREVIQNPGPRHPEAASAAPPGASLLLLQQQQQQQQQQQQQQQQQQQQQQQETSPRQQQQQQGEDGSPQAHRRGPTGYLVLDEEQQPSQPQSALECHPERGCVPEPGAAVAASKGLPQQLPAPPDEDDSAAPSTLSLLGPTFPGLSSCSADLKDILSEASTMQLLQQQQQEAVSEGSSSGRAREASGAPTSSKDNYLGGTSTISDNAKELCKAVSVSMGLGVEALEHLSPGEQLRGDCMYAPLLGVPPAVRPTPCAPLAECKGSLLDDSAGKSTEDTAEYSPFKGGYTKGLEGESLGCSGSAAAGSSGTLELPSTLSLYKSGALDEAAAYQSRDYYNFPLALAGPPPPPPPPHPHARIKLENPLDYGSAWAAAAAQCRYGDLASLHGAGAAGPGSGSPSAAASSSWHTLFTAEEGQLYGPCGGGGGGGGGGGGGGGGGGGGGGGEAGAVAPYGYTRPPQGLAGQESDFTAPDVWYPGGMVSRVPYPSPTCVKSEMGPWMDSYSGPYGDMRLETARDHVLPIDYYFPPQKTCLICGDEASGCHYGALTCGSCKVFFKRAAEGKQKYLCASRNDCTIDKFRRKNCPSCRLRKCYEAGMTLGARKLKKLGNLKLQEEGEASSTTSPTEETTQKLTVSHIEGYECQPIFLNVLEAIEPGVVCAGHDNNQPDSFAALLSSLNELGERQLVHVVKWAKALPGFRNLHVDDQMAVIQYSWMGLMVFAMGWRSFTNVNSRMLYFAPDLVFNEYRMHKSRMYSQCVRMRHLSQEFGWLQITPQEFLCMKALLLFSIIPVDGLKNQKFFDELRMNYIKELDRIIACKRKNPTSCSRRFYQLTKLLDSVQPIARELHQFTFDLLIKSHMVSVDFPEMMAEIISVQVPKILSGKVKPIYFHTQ", "experiment": "UPITT_HCI_U2OS_AR_TIF2_Nucleoli_Antagonist: University of Pittsburgh U2OS Androgen Receptor-Transcriptional Intermediary Factor 2 (AR-TIF2) Antagonism High Content Imaging Assay for Nucleoli Translocation (AID 2283997)", "procedure,_shortened": "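Antagonism is read as loss of nucleolar AR-RFP signal relative to DHT, imaged in U2OS cells also carrying GFP-TIF2. Compounds screened at 20 uM final, 0.2% DMSO; primary actives retested in triplicate.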"}, "[9]": {"target": "Ratio of Nucleoli Translocation and Cytoplasm, AR (gene 367) (UniProt P10275)", "sequence (P10275 whole entry, looked up)": "as above", "experiment": "UPITT_HCI_U2OS_AR_TIF2_Nucleoli_Cytoplasm_Ratio_Antagonist: University of Pittsburgh U2OS Androgen Receptor-Transcriptional Intermediary Factor 2 (AR-TIF2) Antagonism High Content Imaging Assay for Ratio of Nucleoli Translocation and Cytoplasm (AID 2283999);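 note: antagonists lower the DHT-driven ratio of nucleolar to cytoplasmic red signal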", "procedure,_shortened": "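High-content imaging of red fluorescence ratio, nucleoli versus cytoplasm, in U2OS expressing AR-RFP and TIF2-GFP, fitted relative to DHT. Compounds tested once at 20 uM final, then 0.195 to 50 uM final in serial dilution.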"}, "[10]": {"target": "Ratio of Nucleoli Translocation and Cytoplasm, AR (gene 367) (UniProt P10275)", "experiment": "UPITT_HCI_U2OS_AR_TIF2_Nucleoli_Cytoplasm_Ratio_Agonist: University of Pittsburgh U2OS Androgen Receptor-Transcriptional Intermediary Factor 2 (AR-TIF2) Agonism High Content Imaging Assay for Ratio of Nucleoli Translocation and Cytoplasm (AID 2284000);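 note: hits raise the red nucleolar to cytoplasm ratio above vehicle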", "procedure,_shortened": "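Compounds tested at 20 uM final in primary screen (0.2% DMSO) and 0.195-50 uM final in dose-response (0.5% DMSO). Imaging of human U2OS cells bearing RFP-AR and GFP-TIF2; endpoint is nucleoli/cytoplasm red signal ratio, positive direction relative to DMSO.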"}}, "note": "Inconclusive results are not listed. Calls of active or inactive are those of the source. Rule for the calls, unless noted: active = hit-call score of the fitted dose curve at least 0.9, where 1 is the maximum; inconclusive = response in the unintended direction; inactive = score below 0.9.", "data": [{"smiles": "CCCCCCC(C)O", "note": "(stereo not given)", "values": [{"measurement": "outcome", "setting": "[1]", "value": "inactive"}, {"measurement": "outcome", "setting": "[2]", "value": "inactive"}, {"measurement": "outcome", "setting": "[3]", "value": "inactive"}, {"measurement": "outcome", "setting": "[4]", "value": "inactive"}, {"measurement": "outcome", "setting": "[5]", "value": "inactive"}, {"measurement": "outcome", "setting": "[6]", "value": "inactive"}]}, {"smiles": "CCCCCCCCOC(=O)c1ccc(O)cc1", "values": [{"measurement": "AC50", "setting": "[7]", "value": "86.4 µM (active)"}]}, {"smiles": "c1ccc2c(c1)-c1ccc3ccc4cccc5cc-2c1c3c45", "values": [{"measurement": "AC50", "setting": "[8]", "value": "15.4 µM (active)"}, {"measurement": "outcome", "setting": "[9]", "value": "inactive"}, {"measurement": "outcome", "setting": "[10]", "value": "inactive"}]}, {"smiles": "CC1COC(=O)O1", "note": "(stereo not given)", "values": [{"measurement": "outcome", "setting": "[8]", "value": "inactive"}, {"measurement": "outcome", "setting": "[10]", "value": "inactive"}]}, {"smiles": "CC1=CCC(C(C)(C)O)CC1", "note": "(stereo not given)", "values": [{"measurement": "outcome", "setting": "[10]", "value": "inactive"}]}, {"smiles": "O=C(O)C1=NN(c2ccc(S(=O)(=O)O)cc2)C(=O)C1", "values": [{"measurement": "AC50", "setting": "[7]", "value": "57.6 µM (active)"}]}, {"smiles": "CCCCCCOc1ccc(O)cc1", "values": [{"measurement": "AC50", "setting": "[8]", "value": "50 µM (active)"}, {"measurement": "AC50", "setting": "[9]", "value": "90 µM (active)"}, {"measurement": "AC50", "setting": "[10]", "value": "23.9 µM (active)"}]}, {"smiles": "CCC(C)(C)C1CCC(=O)CC1", "values": [{"measurement": "outcome", "setting": "[8]", "value": "inactive"}, {"measurement": "outcome", "setting": "[9]", "value": "inactive"}, {"measurement": "outcome", "setting": "[10]", "value": "inactive"}]}]}
